These results are taken from PubChem BioAssay (NCATS).

A number with no mark means an inactive call. Records with an inconclusive call do not appear. The source made the active and inactive calls. The call rests on the fitted dose curve; in most records, active means well fitted curve in the direction sought with a large enough effect; inconclusive means small, poorly fitted or top-dose-only effect, or another doubt; inactive means no such curve, though single readings can be large; an effect the other way counts as inactive or inconclusive.

For test [1], the target named is Calcium and integrin-binding protein 1 (Homo sapiens) (UniProt Q99828). Description: Primary qHTS for Identification of Calcium Integrin Binding Protein 1 (CIB1) Competitor (AID 1508620). Further: top concentration of the series differs between compounds; on the % scale 0 is the no-effect control and ±100 the full control effect. The gist of the method: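 Fluorescence polarization competition: GST-tagged CIB1 (1 uM final) preincubated with compound 15 min at room temperature, then FITC-labelled alphaIIb peptide (100 nM final) added. After 15 min at room temperature, polarization read at Ex 480/Em 540.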
Sequence of Calcium and integrin-binding protein 1 (Homo sapiens) (Q99828 whole entry, looked up): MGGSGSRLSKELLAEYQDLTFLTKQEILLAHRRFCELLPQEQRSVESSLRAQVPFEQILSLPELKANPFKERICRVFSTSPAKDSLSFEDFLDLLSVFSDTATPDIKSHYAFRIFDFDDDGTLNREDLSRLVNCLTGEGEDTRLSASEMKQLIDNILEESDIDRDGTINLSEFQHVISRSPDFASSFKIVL
Background: Quantitative high-throughput screening tests each substance at several concentrations.

A short description of test [2]: Primary qHTS for inhibitors of nuclear receptor binding SET domain protein 2 (NSD2) in an isogenic RCH-ACV NSD2 p.E1099K mutant (9B) (AID 1645876). Further: nearly all actives have a fitted effect of over 70% in size. Further: potency means the concentration at half of the fitted maximal effect.
The target of test [3] is Phospholipid hydroperoxide glutathione peroxidase GPX4 (Homo sapiens) (UniProt P36969). As to the kind of experiment: Primary qHTS Assay for Inhibitors of Recombinant Selenoprotein Glutathione Peroxidase 4 (GPX4) (AID 1845192). Further: nearly all actives have a fitted effect of over 65% in size. In outline: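 GR-coupled assay: recombinant GPX4 preincubated 30 min with compound at room temperature; final 200 nM GPX4, 1 mM GSH, 0.5 mM cumene hydroperoxide, 0.5 mM NADPH, 100 nM GR, 0.01% BSA, pH 7.5 Tris. NADPH fluorescence (340/450 nm) read at 0 and 15 min.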
Sequence of Phospholipid hydroperoxide glutathione peroxidase GPX4 (Homo sapiens) (P36969 whole entry, looked up): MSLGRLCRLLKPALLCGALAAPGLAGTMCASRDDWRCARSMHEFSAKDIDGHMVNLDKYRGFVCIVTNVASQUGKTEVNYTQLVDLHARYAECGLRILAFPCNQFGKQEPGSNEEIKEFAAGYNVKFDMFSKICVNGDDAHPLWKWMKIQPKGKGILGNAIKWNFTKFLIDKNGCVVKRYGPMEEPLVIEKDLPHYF

The target of test [4] is Luciferin 4-monooxygenase (Photinus pyralis) (UniProt P08659). Description: Primary firefly luciferase (FLuc) qHTS assay for identification of artifact compounds. (AID 1845220). Further: nearly all actives have a fitted effect of over 60% in size. The conditions noted are these: outcome: dose series up to 54.1 µM unless noted. In outline: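 D-luciferin and ATP (10 uM each, final) in Tris acetate buffer pH 7.6 were incubated with compounds for 15 min at room temperature. The reaction was started with 10 nM Photinus pyralis luciferase and luminescence read after 5 min. Percent inhibition was fitted to a 4-parameter Hill equation.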

Test [5] has as its system Nanoluciferase (engineered Oplophorus gracilirostris luciferase). Description: Primary Nanoluciferase (NLuc) qHTS assay for identification of artifact compounds. (AID 1845222).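 Further: 0% = DMSO and -100% = no enzyme.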 The gist of the method:
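Diluted conditioned medium from NLuc-expressing S16 cells treated with compounds for 15 min at room temperature, then Nano-Glo substrate added; luminescence read after 5 min. Percent inhibition versus no-enzyme and DMSO controls fitted to 4-parameter Hill equation.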

In the next test the test system is CRL-7250. As to the kind of experiment: Cytotoxic Profiling of Annotated Libraries Using Quantitative High-Throughput Screening (AID 1296008). Further: nearly all actives have a fitted effect of over 60% in size. Further: potency means the concentration at half of the fitted maximal effect. On max response: on the % scale 0 is the no-effect control and ±100 the full control effect. Conditions: Five cell lines viability, CellTiter-Glo ATP luminescence, 48-72 h; max response: stronger effect = lower value. In outline:
(§1)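 Cells exposed to compounds for 48 or 72 hr at 37 degrees Celsius. Viability read as ATP-coupled luminescence with CellTiter-Glo after 10 min at room temperature.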
For orientation: Cellular ATP, detected with luciferase, serves as a proxy for viable cell number.

The test system of a further test is HEK293. The description is as above. Conditions: Five cell lines viability, CellTiter-Glo ATP luminescence, 48-72 h; max response: stronger effect = lower value. In outline:
as §1

The next test has as its system HaCat. Described as above. Conditions: Five cell lines viability, CellTiter-Glo ATP luminescence, 48-72 h; max response: stronger effect = lower value. In outline: as §1
The subject of another test is NIH3T3. The description is as above. The conditions noted are these: Five cell lines viability, CellTiter-Glo ATP luminescence, 48-72 h; max response: stronger effect = lower value. The gist of the method:
as §1

The next test has as its system CASKI. As to the kind of experiment: Primary qHTS to identify gynecologic anti-cancer compounds using libraries of approved drugs and bioactive compounds (AID 1345084). Further: nearly all actives have a fitted effect of over 55% in size. Further: potency means the concentration at half of the fitted maximal effect. The conditions noted are these: Gynecologic cancer cell panel viability, ATPlite luminescence, 48 h; series mostly up to 57.5 µM. The gist of the method: (§2)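 Five-point cytotoxicity, 48 h drug exposure at 37 C, 5% CO2, on cells seeded 16 h beforehand. ATP content read by ATPlite luminescence.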

In the next test the test system is Es-2. Described as above. Conditions: Gynecologic cancer cell panel viability, ATPlite luminescence, 48 h; series mostly up to 57.5 µM. The gist of the method: as §2
Another test concerns JEG-3. Described as above. The conditions noted are these: Gynecologic cancer cell panel viability, ATPlite luminescence, 48 h; series mostly up to 57.5 µM. In outline: as §2
In a further test the test system is PA-1. Described as above. Conditions: Gynecologic cancer cell panel viability, ATPlite luminescence, 48 h; series mostly up to 57.5 µM. The gist of the method:
as §2

A further test relates to Tov-21-G. Described as above. Conditions: Gynecologic cancer cell panel viability, ATPlite luminescence, 48 h; series mostly up to 57.5 µM. In outline: as §2
The subject of another test is Tov112D. The test is described as above. Conditions: Gynecologic cancer cell panel viability, ATPlite luminescence, 48 h; series mostly up to 57.5 µM. The gist of the method:
as §2

The nature of test [6]: P-glycoprotein substrates identified in KB-8-5-11 adenocarcinoma cell line, qHTS therapeutic library screen (AID 1346987). Further: nearly all actives have a fitted effect of over 65% in size. Further: potency means the concentration at half of the fitted maximal effect. In outline: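 KB-8-5-11: colchicine-selected sub-line of KB-3-1 over-expressing P-gp; assay medium lacked colchicine. 72 h drug exposure at 37 degree C, CellTiter-Glo.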
The subject of the next test is CAOV3. Description: Primary qHTS to identify gynecologic anti-cancer compounds using libraries of approved drugs and bioactive compounds (AID 1345084). Further: nearly all actives have a fitted effect of over 55% in size. Further: potency means the concentration at half of the fitted maximal effect. Conditions: Gynecologic cancer cell panel viability, ATPlite luminescence, 48 h; series mostly up to 57.5 µM. The gist of the method:
as §2

The test system of a further test is OV90. Described as above. Conditions: Gynecologic cancer cell panel viability, ATPlite luminescence, 48 h; series mostly up to 57.5 µM. In outline: as §2
For the next test, the system named is C33A. The description is as above. Conditions: Gynecologic cancer cell panel viability, ATPlite luminescence, 48 h; series mostly up to 57.5 µM. In outline:
as §2

For a further test, the system named is Hek293T. The test is described as above. Conditions: Gynecologic cancer cell panel viability, ATPlite luminescence, 48 h, control line for the selectivity index; series mostly up to 57.5 µM. The gist of the method:
as §2

As to `Cc1ccccc1CN1CCC(N2CCC(n3c(=O)[nH]c4ccccc43)CC2)CC1`, the Potency result (in test [1]; in [2]; in [3]; in test [5]; in the test with CASKI; with Es-2) was “inactive” each time. In addition, the Potency entry in the test on JEG-3, with PA-1, in the test on Tov-21-G and with Tov112D was “inactive” each time. The compound was classed as inactive (in test [4]; with NIH3T3). For the same compound, the Potency in the test on CRL-7250 is 7.31 µM (active); in the test on HEK293, 6.51 µM (active). Moreover, in the test on HaCat, the max response was 0.939%.
For `O=C(CC1NCCC[C@H]1O)Cn1cnc2cc(Br)c(Cl)cc2c1=O` (some centres undefined), the Potency result in test [6] and in test [3] was “inactive” in each case. In addition, the max response is -5.15% in the test with CRL-7250, -10.4% with HEK293, -11.7% with HaCat and -4.52% in the test on NIH3T3.
Take `C[C@]12CC[C@H](O[C@@H]3O[C@H](CO)[C@@H](O)[C@H](O)[C@H]3O[C@@H]3O[C@H](CO)[C@@H](O)[C@H](O)[C@H]3O)CC1=CC[C@@H]1[C@@H]2CC[C@]2(C)[C@@H](C3=CC(=O)OC3)CC[C@]12O`: the Potency entry (in [1]; in test [3]; in [5]; in the test with CAOV3; in the test with CASKI; with JEG-3) was “inactive” each time. The Potency result with OV90 is “inactive”. The Potency was 2.16 µM (active) in [2], 3.85 µM (active) with CRL-7250, 6.11 µM (active) in the test with HEK293 and 6.31 µM (active) in the test with Tov-21-G. Besides, in test [4], the outcome is “inactive [at 25.7 µM]”. In addition, the max response in the test with HaCat was -17%; with NIH3T3, 1.49%.
As to `CCCCN1[C@@H]2CC[C@H]1CC(OC(c1ccc(F)cc1)c1ccc(F)cc1)C2` (some centres undefined), the Potency in [6] is 18.4 µM (active); in test [2] it was 12.9 µM (active); with HEK293 it was 23.1 µM (active); with C33A it was 22.4 µM (active); in the test with OV90, 12.6 µM (active); in the test on PA-1 it was 14.1 µM (active). Further, the Potency entry (in test [3]; in test [5]; in the test on JEG-3; in the test with Tov-21-G) was “inactive” in each case. In addition, in [4], the call was inactive. Also, the max response is -21.5% in the test on CRL-7250 and -29% in the test on HaCat.
As to `Oc1ccc2c3c1O[C@H]1c4[nH]c5c(N=C=S)cccc5c4C[C@@]4(O)[C@@H](C2)N(CC2CC2)CC[C@]314`, the Potency result (in test [3]; in test [5]; in the test with C33A; in the test on CAOV3; in the test with CASKI; with Es-2) was “inactive” in each case. Further, the Potency result in the test on Hek293T, in the test with OV90, in the test on PA-1, in the test with Tov-21-G and in the test on Tov112D was “inactive” each time. In addition, the call (in [4]; with HaCat) was inactive. Besides, the figures for the max response with CRL-7250, in the test with HEK293 and in the test on NIH3T3 were 1.1%, -0.6% and -11%, respectively.
Consider `CN1C(=O)N(c2ccc(C#N)c(C(F)(F)F)c2)C(=O)[C@@]1(CO)c1ccccc1`, for which the Potency entry (in test [6]; in [1]; in test [3]; in test [5]; with C33A; in the test on CAOV3) was “inactive” each time. Besides, the Potency entry in the test on CASKI, with Es-2, with Hek293T, in the test on JEG-3, with OV90 and in the test on PA-1 was “inactive” each time. Besides, the Potency entry in the test with Tov-21-G and in the test on Tov112D was “inactive” each time. Further, the compound was called inactive (in [4]; with CRL-7250). Also, the max response is 0.274% in the test on HaCat and 4.41% in the test with NIH3T3.
In the case of `c1ccc([C@@H]2C[C@H]2NC2CCNCC2)cc1`, the Potency entry (in test [6]; in test [1]; in test [2]; in test [3]; in the test on C33A; in the test on CAOV3) was “inactive” throughout. Also, the Potency entry in the test on CASKI, in the test with Es-2, with Hek293T, in the test on JEG-3, in the test on OV90 and in the test with PA-1 was “inactive” each time. For the same compound, the Potency entry in the test with Tov-21-G and with Tov112D was “inactive” each time. Further, the compound was called inactive in [4]. The max response is -8.87% in the test with CRL-7250 and -16.2% with HEK293.
